# Reference: PubChem BioAssay (NCI)
# About 83,000 compounds went through this panel and 20% of them were active in at least one assay; those are over-represented in the sample as a whole.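 Single-dose data. Exposure time 48 hours. Values below 10 considered active.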 Unmarked numbers belong to inactive results. Activity calls are given as the source filed them.
# System: M14 melanoma
# Assay: NCI-60 one-dose screen, 48 h (100 = growth as untreated, 0 = no growth, -100 = all killed)
# Conditions: 10 µM unless noted
row,Structure (SMILES),growth
1,OCCCCc1nccc2c1[nH]c1ccccc12,102%
2,CCCn1nc(-c2ccccc2)c2c(-c3ccccc3)onc2c1=O,57.2%
3,Cc1cc(N(CCCNc2ccnc3cc(Cl)ccc23)Cc2ccccn2)nc(N2CCCC2)n1,93.7%
4,C=C(C)[C@@H]1CC[C@]2(CN)CC[C@]3(C)[C@H](CC[C@@H]4[C@@]5(C)CCC(N)[C@@](C)(CO)[C@@H]5CC[C@]43C)[C@@H]12 (some centres undefined),-81.8% (active)
5,COc1ccc(-n2ncn(CCCCCCn3cnn(-c4ccc(OC)cc4)c3=O)c2=O)cc1,97.5%
6,O=C(NC1CCOCC1)c1ccc2c(c1)CN(c1ncc(Cc3cccc(-n4cccn4)c3)s1)CC2,64%
7,C=C(CNCCc1ccc(O)cc1)[C@@H]1CC[C@]2(COC3CCCCO3)CC[C@]3(C)[C@H](CC[C@@H]4[C@@]5(C)CCC(NCCO)C(C)(C)[C@@H]5CC[C@]43C)[C@@H]12 (some centres undefined),-86.8% (active)
8,Cc1c(C(=O)O[C@H]2[C@@H]3[C@H](C)CC[C@H]3[C@]3(C)O[C@@]2(C2CCCCC2)C[C@H]3OC(=O)CO)ccc2ccccc12,36.2%
9,COc1ccc(Oc2nc(Nc3ccc(N4CCCCC4)nc3)ncc2NC(=O)c2cc(OC)cc(OC)c2)cc1,32.3%
10,O=C(Oc1ccc[nH]c1=O)c1cc([N+](=O)[O-])cc([N+](=O)[O-])c1,101%
11,Cc1cc(N2CCCCC2)nc(N(CCNc2ccnc3cc(Cl)ccc23)Cc2ccccn2)n1,45%
12,CCCCOc1ccc(NC(=O)n2nc(N=NN(C)C)c3ccc(Cl)cc32)cc1,89.4%
13,O=C1NN(C(=O)c2ccc(O)cc2)C(c2ccccc2)=N/C1=C\c1cn(-c2ccccc2)nc1-c1ccccc1,96.2%
14,COC(=O)/C(=C\c1ccc(OC)cc1)C(=O)N1c2ccccc2Sc2ccccc21,23.3%
15,COc1ccc(Oc2nc(Nc3ccc(N4CCOCC4)nc3)ncc2NC(=O)c2cc(OC)cc(OC)c2)cc1,72.8%
16,NC(=O)c1c(NC(=O)c2ccc(C(F)(F)F)cc2Cl)sc2c1CCC(=O)C2,-30.1% (active)
17,O=C(NCCOCCOCCOCCNC(=O)c1cc2c(o1)C(=O)c1ccccc1C2=O)NC12CC3CC(CC(C3)C1)C2,-40.2% (active)
18,COC(=O)c1ccc(CSc2nnc(-c3ccncc3)o2)cc1,102%
19,CCCc1nc2ccccn2c1Nc1ccc(C(=O)NO)cc1,89.6%
20,Fc1ccc(Nc2ccc3cc(OCCCN4CCOCC4)ccc3n2)cc1F,-6.62% (active)

row,Structure (SMILES),growth
1,C=C1c2c(C)nn(-c3ccc(S(N)(=O)=O)cc3)c2N(C)C23CC1C1(C)c4c(C)nn(-c5ccc(S(N)(=O)=O)cc5)c4N(C)C(C)(CC12)C3 (centres undefined),20.6%
2,C=C1c2c(C)nn(-c3ccc(NC(C)=O)cc3)c2N(C)C23CC1C1(C)c4c(C)nn(-c5ccc(NC(C)=O)cc5)c4N(C)C(C)(CC12)C3 (centres undefined),19.6%
3,C[C@@H]1CC[C@@H]2[C@@H]1[C@H](OC(=O)c1ccc3ccccc3c1)[C@]1(C3CCCCC3)C[C@@H](OC(=O)CO)[C@@]2(C)O1,61.4%
4,CC(C)(C)c1ccc(C(=O)Nc2sc3c(c2C(N)=O)CCC(=O)C3)cc1,-49.2% (active)
5,N=c1ccn2c(n1)OC1C(O)C(CO)OC12 (centres undefined),-25.5% (active)
6,NC(=Nc1ccc(N)cc1)C(N)=Nc1ccc(N)cc1,99.7%
7,COc1ccc(/C=C(\C#N)n2nnc3cc(F)c(F)cc32)c(OC)c1OC,72.7%
8,C=C1c2c(C)nn(-c3ccc(O)cc3)c2N(C)C23C[C@@H]1C1(C)c4c(C)nn(-c5ccc(O)cc5)c4N(C)C(C)(C[C@H]12)C3 (some centres undefined),15.5%
9,CSc1ccc(Cl)c(C(=O)Nc2sccc2C(N)=O)c1,123%
10,C=C1c2c(C)nn(-c3ccc(N)cc3)c2N(C)C23CC1C1(C)c4c(C)nn(-c5ccc(N)cc5)c4N(C)C(C)(CC12)C3 (centres undefined),61.6%
11,CC(=O)Nc1ccc2c(c1)Cc1c(F)cccc1-2,119%
12,C=C(C)[C@@H]1CC[C@]2(CNCCO)CC[C@]3(C)[C@H](CC[C@@H]4[C@@]5(C)CCC(N)[C@@](C)(CO)[C@@H]5CC[C@]43C)[C@@H]12 (some centres undefined),-77% (active)
13,Cc1cnc(Nc2ccc(OCCN3CCCC3)cc2)nc1NCc1ccco1,96.3%
14,Cc1cc(N(CCCNc2ccnc3cc(Cl)ccc23)Cc2ccccn2)nc(N2CCOCC2)n1,95.7%
15,C=C(CNCCc1ccc(O)cc1)[C@@H]1CC[C@]2(COC3CCCCO3)CC[C@]3(C)[C@H](CC[C@@H]4[C@@]5(C)CCC(N)C(C)(C)[C@@H]5CC[C@]43C)[C@@H]12 (some centres undefined),-88.6% (active)
16,Clc1ccc2c(NCCCN3CCN(c4nc(-n5ccnc5)nc5ccccc45)CC3)ccnc2c1,-24% (active)
17,Cn1c(NCCc2ccc(O)c(O)c2)nc2c1c(=O)n(Cc1ccc(Cl)cc1)c(=O)n2C,78.8%
18,CCN(CC)N=Nc1nn(C(=O)Nc2ccc(Cc3ccccc3)cc2)c2ccc(Cl)cc12,22%
19,COC(=O)c1ccc2oc(NC(=O)c3ccc(N4CCOCC4)c([N+](=O)[O-])c3)nc2c1,98.8%
